High-throughput results from PubChem BioAssay.
S1P4 ag = human S1P4 receptor agonism. O95977. S1P4-expressing cell line, agonist reporter assay. activation, % at 4.98 µM. actives 0.35% (n = 220,000); in the data active = activation above about 11%
Target sequence (O95977 whole entry, looked up): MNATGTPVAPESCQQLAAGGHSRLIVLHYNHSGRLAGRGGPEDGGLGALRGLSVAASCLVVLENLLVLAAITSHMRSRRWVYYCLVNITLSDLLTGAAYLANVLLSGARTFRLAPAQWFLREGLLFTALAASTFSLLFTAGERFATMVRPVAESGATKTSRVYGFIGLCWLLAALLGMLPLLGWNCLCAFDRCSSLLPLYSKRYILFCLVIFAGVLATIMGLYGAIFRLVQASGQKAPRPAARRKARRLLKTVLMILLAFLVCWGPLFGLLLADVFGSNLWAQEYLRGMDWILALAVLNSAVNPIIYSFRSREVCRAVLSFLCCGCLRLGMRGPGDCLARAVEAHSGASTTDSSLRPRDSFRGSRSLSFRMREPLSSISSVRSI
ROMK mod = human ROMK K+ channel modulation, primary screen; B-score at 10 µM; Tet-inducible ROMK, thallium flux fluorescence; actives lie on both sides; P48048; actives 2% (n = 130,000);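 active = signal ratio slope over the read window, or its plate-corrected B-score, at least 3 SD from the plate mean, either direction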;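 also: B-score of the F/F0 ratio slope over 7 to 12 s after thallium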
Target sequence (P48048 whole entry, looked up): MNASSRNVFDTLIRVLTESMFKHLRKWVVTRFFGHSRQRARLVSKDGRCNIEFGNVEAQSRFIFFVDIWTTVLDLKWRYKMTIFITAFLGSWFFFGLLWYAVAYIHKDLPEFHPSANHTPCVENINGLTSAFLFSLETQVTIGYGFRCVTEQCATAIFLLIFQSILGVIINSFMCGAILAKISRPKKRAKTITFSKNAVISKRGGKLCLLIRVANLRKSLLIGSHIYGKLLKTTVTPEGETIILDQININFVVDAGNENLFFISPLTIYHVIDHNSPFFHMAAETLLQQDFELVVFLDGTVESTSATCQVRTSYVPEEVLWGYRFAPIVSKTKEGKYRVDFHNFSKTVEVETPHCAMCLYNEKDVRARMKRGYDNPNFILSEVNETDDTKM
S1P4 antagonist = antagonists of human S1P4 receptor; S1P4-expressing cells, antagonist mode, reporter read-out; O95977; actives 0.26% (n = 220,000); inhibition, % at 4.98 µM; in the data active = inhibition above about 29%
RAM network inh = yeast RAM network inhibition; actives 1.8% (n = 190,000); S. cerevisiae dse1pr::URA3 reporter, 5-FOA growth OD615, 2 d; analog-sensitive cbk1-as2 kinase mutant strain; inhibition, % at 50 µM;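 active = inhibition above a set limit, 3 SD over mean compound inhibition, cut at about 8.4% in these data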;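 also: inhibition rescues growth on 5-FOA so higher OD means more RAM inhibition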
S1P3 antagonist = S1P3 (human) receptor antagonism | Q99500 | CHO S1P3 NFAT-BLA reporter, FRET fluorescence, antagonist mode | inhibition, % at 4.98 µM | actives 0.27% (n = 170,000) | AID 485;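 active = inhibition above the plate cutoff, the mean inhibition of test wells on that plate plus 3 SD, cut at about 28% in these data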;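 also: cells challenged with S1P at its EC80 of 0.8 µM; blue over green emission ratio from cleaved BLA substrate after 4 h stimulation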
Cl transport mod = modulators of human KCC2 chloride dependent transport | Q9H2X9 | KCC2 cells, thallium flux FluoZin-2 fluorescence | B-score of Tl+ flux slope (higher = more flux/activation; lower = inhibition) at 10 µM | actives 2.2% (n = 190,000);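 active = thallium flux slope and its plate-corrected score both differing from the plate sample mean at a set confidence after two filtering rounds, in either direction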;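 also: slope of fluorescence scaled to starting intensity during 10 to 20 s after thallium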
KCC2 secondary = confirmation of human KCC2 transport modulators. shares compounds with Cl transport mod. HEK293-KCC2, thallium flux, FluoZin2 fluorescence; hits give high values. normalised thallium flux (F/F0 slope) at 10 µM. actives 15% (n = 3,700);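 active = thallium flux slope above the same plate's solvent-only control mean plus 3 SD; inconclusive = the two replicate wells disagree; inactive = no significant difference from solvent-only control wells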
KCC2 bumet counter = thallium flux persisting under bumetanide in KCC2 cells, counter-screen secondary assay | normalized thallium flux at 10 µM | shares compounds with Cl transport mod | actives 49% (n = 3,700) | HEK293-KCC2 + bumetanide/ouabain, thallium flux FluoZin2; hits give high values | AID 1714;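 active = thallium entry rate above the same plate's blocked-transporter control wells by more than 3 SD; inconclusive = the two repeat wells disagree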;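 also: raw slope of fluorescence over initial fluorescence between 10 and 20 s after thallium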
KCC2 sec2 = confirmation of human KCC2 transport modulators; shares compounds with Cl transport mod; HEK293-KCC2, thallium flux FluoZin2 fluorescence; actives lie on both sides; F/F0 rise rate, 10–20 s post-thallium; normalized thallium flux at 10 µM; actives 23% (n = 3,700); AID 1715;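 active = thallium flux slope more than 3 SD above or below the plate's solvent-only control mean, mostly below; inconclusive = the two repeat wells disagreed; inactive = no significant shift from solvent-only controls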
HEK293 Tl flux = counter-screen for KCC2 modulators: effect in parental HEK293 cells; shares compounds with Cl transport mod; thallium flux rate (normalised fluorescence) at 10 µM; actives 46% (n = 3,700); thallium flux FluoZin2, ouabain; baseline-ratio fluorescence slope, 10–20 s after thallium;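 active = thallium flux rate significantly above the same plate's solvent-only control wells, beyond their mean plus 3 SD; inconclusive = the two replicate wells gave conflicting results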
KCC2 retest ouab = KCC2 (human) modulation, ouabain retest; shares compounds with Cl transport mod; HEK293-KCC2, thallium flux FluoZin2 fluorescence; bidirectional: low = inhibitor, high = activator; raw Tl+ flux slope (below DMSO = inhibition, above = activation) at 10 µM; actives 48% (n = 3,700); AID 1717;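 active = thallium flux slope beyond 3 SD from same-plate DMSO control mean in most replicates, usually higher, sometimes lower; inconclusive = repeat tests gave conflicting results; inactive = no significant difference from controls in most replicates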;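 also: slope of initial-normalized fluorescence between seconds 10 and 20 after thallium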
HEK counter2 = parental HEK flux effect, counter-screen 2. thallium flux slope at 10 µM. AID 1718. actives 33% (n = 3,700). HEK293 parental, thallium flux FluoZin-2 fluorescence slope. shares compounds with Cl transport mod;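 active = thallium flux slope above the same plate's solvent-control mean plus 3 SD in both duplicate wells; inconclusive = duplicate wells that disagreed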;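 also: run without ouabain in cells lacking the KCC2 cotransporter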
Hits are given with their value; . = inactive; ? = inconclusive; / = not tested or not shown. Shown are actives, neighbours in structure and some others; about 5.1% of the full set was active somewhere.

SMILES	S1P4 ag	ROMK mod	S1P4 antagonist	RAM network inh	S1P3 antagonist	Cl transport mod	KCC2 secondary	KCC2 bumet counter	KCC2 sec2	HEK293 Tl flux	KCC2 retest ouab	HEK counter2
O=C(CCc1nnc(-c2ccc3c(c2)OCO3)o1)NC(c1ccccn1)C(F)(F)F (stereo unspecified)	.	.	.	.	.	.	/	/	/	/	/	/
CC(C)(C)n1nnnc1C(c1ccc(C(F)(F)F)cc1)N(Cc1ccc(F)cc1)Cc1ccco1 (stereo unspecified)	.	/	.	.	/	.	/	/	/	/	/	/
O=C(/C=C/c1ccccc1)NC(=O)c1ccccc1O	.	/	.	/	.	.	/	/	/	/	/	/
Cc1ccccc1OCC(O)CN(Cc1ccccc1O)C1CCCCC1 (stereo unspecified)	.	.	.	.	.	.	/	/	/	/	/	/
CCn1cc(C2=NOC(C(=O)Nc3cc(C)nn3-c3ccccc3)C2)c(C)n1 (stereo unspecified)	.	.	.	.	.	4.6	.	?	.	.	.	.
Cc1ccc(C(=O)NC(=S)NNS(=O)(=O)c2ccc(C)cc2)cc1	.	.	.	.	.	6.17	0.0173	0.0234	.	0.00924	.	0.0124
Cc1ccc(/C=N/n2c(-c3cccnc3)n[nH]c2=S)s1	.	/	.	.	.	.	/	/	/	/	/	/
O=C(COC(=O)C1CCN(/C=C/C(=O)C(F)(F)F)CC1)Nc1cccc(F)c1	.	.	.	.	.	.	/	/	/	/	/	/
COc1ccc(Cl)cc1NC(=O)Nc1cccc([N+](=O)[O-])c1C	.	/	.	.	/	.	/	/	/	/	/	/
Cc1cccc(CSC2=CS(=O)(=O)c3ccccc3N2)c1	.	/	.	.	/	.	/	/	/	/	/	/
COc1ccc(S(=O)(=O)N2CCCCCC2)cc1NC(=O)c1c2c(nc3ccccc13)CCN(Cc1ccccc1)C2	.	.	.	.	.	.	/	/	/	/	/	/
COc1ccc(OC)c(S(=O)(=O)NC(N)=NCCc2ccccc2)c1	.	.	.	.	.	.	/	/	/	/	/	/
Cc1cc(=S)[nH]c(=S)[nH]1	.	/	.	/	.	.	/	/	/	/	/	/
CC1(C)COCN1S(=O)(=O)c1ccc(C(=O)Nc2nnc(-c3ccc(Cl)s3)o2)cc1	.	/	.	.	.	14.5	?	0.0397	.	?	0.0353	.
CC1CCN(C(=S)NC(=O)c2cccs2)CC1	.	/	.	.	.	56	0.033	0.083	?	0.055	0.069	0.019
Cc1ccc(S(=O)(=O)/N=C2/NC(=O)/C(=C/c3ccncc3)S2)cc1	.	.	.	.	.	.	/	/	/	/	/	/
CC(C)c1ccc(N(CC(=O)NCCSC(C)(C)C)S(C)(=O)=O)cc1	.	.	.	.	/	.	/	/	/	/	/	/
Cn1c(Sc2ccc(C(F)(F)F)cc2[N+](=O)[O-])nnc1-c1ccccc1	.	.	.	.	/	-5.3	.	.	.	.	.	.
O=C(CCS(=O)(=O)Cc1ccccc1F)NCc1ccccc1Cl	.	.	.	.	.	.	/	/	/	/	/	/
O=C(Nc1ccccc1C(=O)N/N=C/c1ccco1)c1ccc(F)cc1	.	.	.	.	.	17	0.016	0.064	.	0.023	?	0.012
COc1cc(C(C(=O)NCc2ccccc2)N(Cc2ccco2)C(=O)c2cnccn2)cc(OC)c1OC (stereo unspecified)	.	.	.	.	.	.	/	/	/	/	/	/
CCOc1ccccc1N1CCN(c2nc3ccccc3nc2C(C#N)C(=O)OC)CC1 (stereo unspecified)	.	.	.	.	/	/	.	.	.	.	.	.
CCCN1C/C(=C/c2ccc3c(c2)OCO3)C(=O)/C(=C/c2ccc3c(c2)OCO3)C1	.	/	.	.	.	.	/	/	/	/	/	/
COc1ccc(-c2cn(-c3ccc(C)cc3)c(=O)n2CC(=O)Nc2ccc(OC)cc2OC)cc1	.	.	.	.	/	/	.	.	.	.	.	.
CCn1c(NN)nc2sc3c(c2c1=O)CCC3	.	.	.	.	/	6	0.014	0.019	.	0.018	0.03	?
SMILES	S1P4 ag	ROMK mod	S1P4 antagonist	RAM network inh	S1P3 antagonist	Cl transport mod	KCC2 secondary	KCC2 bumet counter	KCC2 sec2	HEK293 Tl flux	KCC2 retest ouab	HEK counter2
CCN(C(=O)COC(=O)c1cc(-c2cccc3ccccc23)nc2ccccc12)C1CCS(=O)(=O)C1 (stereo unspecified)	.	.	.	.	.	.	/	/	/	/	/	/
O=C(O)CCCCn1c(SCc2cc(=O)n3cc(Cl)ccc3n2)nc2ccsc2c1=O	.	.	.	.	.	.	/	/	/	/	/	/
CCC1CCCCN1S(=O)(=O)c1ccc(C(=O)Nc2nnc(-c3ccccc3Cl)o2)cc1 (stereo unspecified)	.	/	.	.	.	18.6	0.0148	0.0708	.	0.0344	0.0417	?
O=C(Nc1ccc(Cl)c([N+](=O)[O-])c1)c1ccc2c(c1)OCCO2	.	.	.	.	.	.	/	/	/	/	/	/
O=C(CCNS(=O)(=O)c1ccc(Br)s1)NC1CCCC1	.	/	.	.	.	.	/	/	/	/	/	/
CC1CCCCN1S(=O)(=O)c1ccc(C(=O)Nc2nnc(-c3ccccc3Cl)o2)cc1 (stereo unspecified)	.	.	.	.	.	17.1	0.0141	0.053	.	?	0.0417	?
CN1C(=CC=C2C=C(I)C(=O)C(I)=C2)C(C)(C)c2ccccc21	.	.	.	/	.	.	/	/	/	/	/	/
Fc1ccc(-n2c(-c3ccc4ccccc4n3)n[nH]c2=S)cc1Cl	.	.	.	.	.	26	.	0.023	0.042	0.031	0.04	0.019
NS(=O)(=O)c1ccc(N2N=C(c3ccccc3)CC2c2ccc(F)cc2)cc1 (stereo unspecified)	.	/	.	.	/	.	/	/	/	/	/	/
COc1cc(C(=O)Nc2nnc(C)s2)c([N+](=O)[O-])cc1OC	.	/	.	/	.	.	/	/	/	/	/	/
CCCN1C(=O)/C(=C/c2ccc3c(c2)OCO3)NC1=S	.	.	.	.	.	45	0.026	0.071	.	0.092	0.06	0.022
O=C(/C=C/c1ccccc1)CC(=O)c1ccccc1O	.	/	.	.	.	6.8	.	0.011	.	0.013	?	0.015
COc1ccc(C(=O)C2CCCN(Cc3ccc(Sc4nncn4C)o3)C2)cc1F (stereo unspecified)	.	.	.	.	.	.	/	/	/	/	/	/
C=CCSC1=NC(N)=C(C#N)C2(CCCCC2)C1C(N)=O (stereo unspecified)	.	/	.	.	.	.	/	/	/	/	/	/
CCC1=NN2C(=N)/C(=C\c3cccn3-c3ccc(Cl)cc3)C(=O)N=C2S1	.	.	.	.	.	18	?	0.043	.	0.014	.	0.011
CCOC(=O)CNC(=S)N(Cc1cccs1)C1CCCCC1	.	.	.	.	.	.	/	/	/	/	/	/
CCC(Cc1ccccc1)NC(=O)CN(C)S(=O)(=O)c1ccc2c(c1)c(=O)n(C)c(=O)n2C (stereo unspecified)	.	/	.	.	/	/	.	.	0.024	.	?	.
O=C(N1CCOCC1)N1CCN(c2ccccc2)CC1	.	/	.	.	/	.	/	/	/	/	/	/
O=C(NCc1cccnc1)C1c2ccccc2C(=O)N1C1CCCCCC1 (stereo unspecified)	.	/	.	.	.	-4.5	.	.	.	.	.	?
